Data as given in PubChem BioAssay (Tox21).
Results filed as inconclusive are left out. Entries that show only a call come without a potency. Calls of active or inactive are those of the source. Calls follow the shape of the dose curve; as a rule, active = well fitted cell-killing curve with a large enough effect in the repeat runs; inconclusive = weak or mixed curves, or effect the other way; inactive = no such curve, though single readings can be large or run the other way.
Potency is read from the fitted curve at half-maximal effect.

Assay: qHTS assay for identifying genotoxic compounds that show differential cytotoxicity against isogenic chicken DT40 cell lines with known DNA damage response pathways - Rev3 mutant cell line (AID 743014); also: nearly all actives have a fitted effect of over 55% in size
Conditions: chicken DT40 Rev3-/- viability, CellTiter-Glo, 40 h; series mostly up to 68.4 µM
With O=C(O)C(=O)Cc1c[nH]c2ccccc12 the Potency was “inactive”.
For CS(=O)(=O)c1ccc([C@@H](O)[C@@H](CF)NC(=O)C(Cl)Cl)cc1, the Potency was 6.39 µM (active).
In the case of COc1ccc2nc(NC(=O)Nc3ccccc3)sc2c1, the Potency is reported as 26.6 µM (active).
With O=c1oc2c(O)c(O)cc3c(=O)oc4c(O)c(O)cc1c4c23 the Potency was “inactive”.
For CCC(=O)Nc1ccc(O)cc1, the Potency was “inactive”.
In the case of Cc1nnc(SCC2=C(C(=O)O)N3C(=O)[C@@H](NC(=O)Cn4cnnn4)[C@H]3SC2)s1, the Potency is reported as “inactive”.
For Cc1ccc([N+](=O)[O-])c(N)c1, the Potency was “inactive”.
In the case of CCCOCCC, the Potency is reported as “inactive”.
For C=CC1CO1 (stereo not given), the Potency was “inactive”.
In the case of Cc1ccc(C(C)C)cc1O, the Potency is reported as “inactive”.
In the case of O=C1CCCCCCCCCCC(=O)OCCO1, the Potency is reported as “inactive”.
For COc1cc(Cl)ccc1Cl, the Potency was “inactive”.
With CCNCCO the Potency was “inactive”.
In the case of CCc1nnc(NS(=O)(=O)c2ccc(N)cc2)s1, the Potency is reported as “inactive”.
With FC(F)(F)c1ccccc1 the Potency was “inactive”.
In the case of CC(C)OC(C)C, the Potency is reported as “inactive”.
With ClC(Cl)Cl the Potency was “inactive”.
With CCCN(CCC)C(=O)C(CCC(=O)O)NC(=O)c1ccccc1 (stereo not given) the Potency was “inactive”.
With CC1(C)O[C@@H]2C[C@H]3[C@@H]4CCC5=CC(=O)CC[C@]5(C)[C@@]4(F)[C@@H](O)C[C@]3(C)[C@]2(C(=O)CCl)O1 the Potency was “inactive”.
For O=C(O[C@@H](C(=O)O)[C@@H](OC(=O)c1ccccc1)C(=O)O)c1ccccc1, the Potency was “inactive”.
